Source: the supplement of paper PMC7411054
Where a name gives a salt, the structure may show the parent alone.

Assays:
Assay in all cases: phenotypically active (imaging signature differs from DMSO and reproducible) at any of 0.3-9 uM (binary (1 = active, 0 = inactive)); higher = active
Details in all cases: treatment time: 24 h
A549-ACTB-RAB5A = system: A549-ACTB-RAB5A
Outline: (§1)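 Live-cell features were measured per well and normalised to solvent control wells after fifteen gene-edited A549, HepG2 and WPMY1 reporter lines had been treated for 24 h at 0.3, 1, 3 or 9 µM in four wells each. A condition was deviating when ≥3 of 4 wells sat beyond the 95th percentile of control Euclidean distances. It was reproducible when the median replicate Pearson correlation exceeded the 95th percentile of non-replicates. Phenotypic activity demanded both.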

A549-CANX-COX4 = system: A549-CANX-COX4
Outline: as §1

A549-GM130-SQSTM1 = system: A549-GM130-SQSTM1
Outline: as §1

A549-TP53BP1-CLTA = system: A549-TP53BP1-CLTA
Outline: as §1

A549-TUBA1B-RELA = system: A549-TUBA1B-RELA
Outline: as §1

HepG2-ACTB-RAB5A = system: HepG2-ACTB-RAB5A
Outline: as §1

HepG2-CANX-COX4 = system: HepG2-CANX-COX4
Outline: as §1

HepG2-GM130-SQSTM1 = system: HepG2-GM130-SQSTM1
Outline: as §1

HepG2-TP53BP1-CLTA = system: HepG2-TP53BP1-CLTA
Outline: as §1

HepG2-TUBA1B-RELA = system: HepG2-TUBA1B-RELA
Outline: as §1

WPMY1-ACTB-RAB5A = system: WPMY1-ACTB-RAB5A
Outline: as §1

WPMY1-CANX-COX4 = system: WPMY1-CANX-COX4
Outline: as §1

WPMY1-GM130-SQSTM1 = system: WPMY1-GM130-SQSTM1
Outline: as §1

WPMY1-TP53BP1-CLTA = system: WPMY1-TP53BP1-CLTA
Outline: as §1

WPMY1-TUBA1B-RELA = system: WPMY1-TUBA1B-RELA
Outline: as §1

Measured: phenotypically active

N[C@H]1C[C@@H]1c1ccccc1 [tranylcypromine]
inactive: A549-ACTB-RAB5A 0 | A549-CANX-COX4 0 | A549-GM130-SQSTM1 0 | A549-TP53BP1-CLTA 0 | A549-TUBA1B-RELA 0 | HepG2-ACTB-RAB5A 0 | HepG2-CANX-COX4 0 | HepG2-GM130-SQSTM1 0 | HepG2-TP53BP1-CLTA 0 | HepG2-TUBA1B-RELA 0 | WPMY1-ACTB-RAB5A 0 | WPMY1-CANX-COX4 0 | WPMY1-GM130-SQSTM1 0 | WPMY1-TP53BP1-CLTA 0 | WPMY1-TUBA1B-RELA 0

C#CCN(C)[C@H](C)Cc1ccccc1 [selegiline]
inactive: A549-ACTB-RAB5A 0 | A549-CANX-COX4 0 | A549-GM130-SQSTM1 0 | A549-TP53BP1-CLTA 0 | A549-TUBA1B-RELA 0 | HepG2-ACTB-RAB5A 0 | HepG2-CANX-COX4 0 | HepG2-GM130-SQSTM1 0 | HepG2-TP53BP1-CLTA 0 | HepG2-TUBA1B-RELA 0 | WPMY1-ACTB-RAB5A 0 | WPMY1-CANX-COX4 0 | WPMY1-GM130-SQSTM1 0 | WPMY1-TP53BP1-CLTA 0 | WPMY1-TUBA1B-RELA 0

COc1ccc(C(=O)Cc2c(CCN(C)C)cc3c(c2OC)OCO3)c(C(=O)O)c1OC [Narcétine]
inactive: A549-ACTB-RAB5A 0 | A549-CANX-COX4 0 | A549-GM130-SQSTM1 0 | A549-TP53BP1-CLTA 0 | A549-TUBA1B-RELA 0 | HepG2-ACTB-RAB5A 0 | HepG2-CANX-COX4 0 | HepG2-GM130-SQSTM1 0 | HepG2-TP53BP1-CLTA 0 | HepG2-TUBA1B-RELA 0 | WPMY1-ACTB-RAB5A 0 | WPMY1-CANX-COX4 0 | WPMY1-GM130-SQSTM1 0 | WPMY1-TP53BP1-CLTA 0 | WPMY1-TUBA1B-RELA 0

CCN1C[C@]2(COC)CC[C@H](OC)[C@]34[C@@H]5C[C@H]6[C@H](OC)[C@@H]5[C@@]5(C[C@@H]6OC)OCO[C@@]5([C@H]13)[C@@H](O)[C@H]24 [Delcorine]
inactive: A549-ACTB-RAB5A 0 | A549-CANX-COX4 0 | A549-GM130-SQSTM1 0 | A549-TP53BP1-CLTA 0 | A549-TUBA1B-RELA 0 | HepG2-ACTB-RAB5A 0 | HepG2-CANX-COX4 0 | HepG2-GM130-SQSTM1 0 | HepG2-TP53BP1-CLTA 0 | HepG2-TUBA1B-RELA 0 | WPMY1-ACTB-RAB5A 0 | WPMY1-CANX-COX4 0 | WPMY1-GM130-SQSTM1 0 | WPMY1-TP53BP1-CLTA 0 | WPMY1-TUBA1B-RELA 0

Cc1nnc2n1-c1ccc(Cl)cc1C(c1ccccc1)=NC2 [alprazolam]
inactive: A549-ACTB-RAB5A 0 | A549-CANX-COX4 0 | A549-GM130-SQSTM1 0 | A549-TP53BP1-CLTA 0 | A549-TUBA1B-RELA 0 | HepG2-ACTB-RAB5A 0 | HepG2-CANX-COX4 0 | HepG2-GM130-SQSTM1 0 | HepG2-TP53BP1-CLTA 0 | HepG2-TUBA1B-RELA 0 | WPMY1-ACTB-RAB5A 0 | WPMY1-CANX-COX4 0 | WPMY1-GM130-SQSTM1 0 | WPMY1-TP53BP1-CLTA 0 | WPMY1-TUBA1B-RELA 0

C=C(C)[C@H]1CN[C@H](C(=O)O)[C@H]1CC(=O)O [Kainic acid]
inactive: A549-ACTB-RAB5A 0 | A549-CANX-COX4 0 | A549-GM130-SQSTM1 0 | A549-TP53BP1-CLTA 0 | A549-TUBA1B-RELA 0 | HepG2-ACTB-RAB5A 0 | HepG2-CANX-COX4 0 | HepG2-GM130-SQSTM1 0 | HepG2-TP53BP1-CLTA 0 | HepG2-TUBA1B-RELA 0 | WPMY1-ACTB-RAB5A 0 | WPMY1-CANX-COX4 0 | WPMY1-GM130-SQSTM1 0 | WPMY1-TP53BP1-CLTA 0 | WPMY1-TUBA1B-RELA 0

CNC(=O)Oc1ccc2c(c1)[C@]1(C)CCN(C)[C@@H]1N2C [Eserine sulfate, physostigmine sulfate]
inactive: A549-ACTB-RAB5A 0 | A549-CANX-COX4 0 | A549-GM130-SQSTM1 0 | A549-TP53BP1-CLTA 0 | A549-TUBA1B-RELA 0 | HepG2-ACTB-RAB5A 0 | HepG2-CANX-COX4 0 | HepG2-GM130-SQSTM1 0 | HepG2-TP53BP1-CLTA 0 | HepG2-TUBA1B-RELA 0 | WPMY1-ACTB-RAB5A 0 | WPMY1-CANX-COX4 0 | WPMY1-GM130-SQSTM1 0 | WPMY1-TP53BP1-CLTA 0 | WPMY1-TUBA1B-RELA 0

CN1C2CCC1CC(O)C2 (stereo not given) [Tropine]
inactive: A549-ACTB-RAB5A 0 | A549-CANX-COX4 0 | A549-GM130-SQSTM1 0 | A549-TP53BP1-CLTA 0 | A549-TUBA1B-RELA 0 | HepG2-ACTB-RAB5A 0 | HepG2-CANX-COX4 0 | HepG2-GM130-SQSTM1 0 | HepG2-TP53BP1-CLTA 0 | HepG2-TUBA1B-RELA 0 | WPMY1-ACTB-RAB5A 0 | WPMY1-CANX-COX4 0 | WPMY1-GM130-SQSTM1 0 | WPMY1-TP53BP1-CLTA 0 | WPMY1-TUBA1B-RELA 0

COc1ccc2c(c1)[C@]13CCCC[C@@H]1[C@H](C2)N(C)CC3 [dextromethorphan]
inactive: A549-ACTB-RAB5A 0 | A549-CANX-COX4 0 | A549-GM130-SQSTM1 0 | A549-TP53BP1-CLTA 0 | A549-TUBA1B-RELA 0 | HepG2-ACTB-RAB5A 0 | HepG2-CANX-COX4 0 | HepG2-GM130-SQSTM1 0 | HepG2-TP53BP1-CLTA 0 | HepG2-TUBA1B-RELA 0 | WPMY1-ACTB-RAB5A 0 | WPMY1-CANX-COX4 0 | WPMY1-GM130-SQSTM1 0 | WPMY1-TP53BP1-CLTA 0 | WPMY1-TUBA1B-RELA 0

COc1ccc(C(=O)OC2C[C@H]3CC[C@H](C2)N3C)cc1OC (stereo not given in full) [Convolamine hydrochloride]
inactive: A549-ACTB-RAB5A 0 | A549-CANX-COX4 0 | A549-GM130-SQSTM1 0 | A549-TP53BP1-CLTA 0 | A549-TUBA1B-RELA 0 | HepG2-ACTB-RAB5A 0 | HepG2-CANX-COX4 0 | HepG2-GM130-SQSTM1 0 | HepG2-TP53BP1-CLTA 0 | HepG2-TUBA1B-RELA 0 | WPMY1-ACTB-RAB5A 0 | WPMY1-CANX-COX4 0 | WPMY1-GM130-SQSTM1 0 | WPMY1-TP53BP1-CLTA 0 | WPMY1-TUBA1B-RELA 0

C/C=C1\C[C@@H](C)[C@](O)(CO)C(=O)OCC2=CCN3CC[C@@H](OC1=O)[C@@H]23 [Retrorsine]
inactive: A549-ACTB-RAB5A 0 | A549-CANX-COX4 0 | A549-GM130-SQSTM1 0 | A549-TP53BP1-CLTA 0 | A549-TUBA1B-RELA 0 | HepG2-ACTB-RAB5A 0 | HepG2-CANX-COX4 0 | HepG2-GM130-SQSTM1 0 | HepG2-TP53BP1-CLTA 0 | HepG2-TUBA1B-RELA 0 | WPMY1-ACTB-RAB5A 0 | WPMY1-CANX-COX4 0 | WPMY1-GM130-SQSTM1 0 | WPMY1-TP53BP1-CLTA 0 | WPMY1-TUBA1B-RELA 0
